In all, about 38,000 compounds went through this assay and about 1,200 (3.2%) showed an effect of 50% or more. The median lay at about -58%. Only a selection was taken, and strong results are over-represented in it overall.

The assay deals with Plasmodium falciparum. Nature of the assay: Calibr Malaria Delayed Death Assay SOP. Type of assay: functional, organism-based. Details: scale not given: in the data most compounds retested in dose-response had high values. The note with it: concentration 4.99e-06 (unit not given; other assays of the set use mol/L).
As for `Cc1cc(C(=O)N2CCN(c3nc4c(C)cccc4s3)CC2)no1`, the “Percent Effect” value is -18.05%.

On to `O=C(c1cccnc1SCc1ccccc1)N1CCOCC1`, for which the “Percent Effect” value is recorded as -36.51%.

With `CC(C)c1nn(C)c(N(C)C)c1CNCC(O)c1ccccc1` (stereo not given), the “Percent Effect” value turned out to be -60.19%.

For `O=C(NCCn1cccc1)C(c1ccccc1)N1CCCC1` (stereo not given), the “Percent Effect” value is on record as 54.29%.

As for `O=C(NCCNc1cccnc1)C(c1cccnc1)N1CCCC1` (stereo not given), the “Percent Effect” value is given as -14.56%.

Regarding `COc1ccccc1CN1C[C@@H]2COC[C@]2(COCc2ccncc2)C1.O=C(O)C(F)(F)F.O=C(O)C(F)(F)F`, the “Percent Effect” value was 53.03%.

On to `O=C(NC[C@H]1C[C@@H]2CCN1C[C@@H]2CN1CCCCC1)Nc1ccccc1`, for which the “Percent Effect” value is -35.07%.

As for `Cc1ccc(CN(Cc2ccccn2)C(=O)[C@H]2CC[C@@H](N)C2)s1`, the “Percent Effect” value is listed as -62.59%.

Regarding `c1ccc(CN(Cc2ncc[nH]2)Cc2nccs2)cc1`, the “Percent Effect” value was 15.24%.

Regarding `N#Cc1ccc(NCCCN2C(=O)COc3ccccc32)nc1`, the “Percent Effect” value is -38.04%.

With `Cc1c[nH]c(CN2CCOC(c3ccc(Cl)c(Cl)c3)C2)c(C)c1=O` (stereo not given), the “Percent Effect” value was -31.43%.

Consider `O=C(Cc1ccsc1)N1Cc2nc(CN3CCCCC3)oc2C1.O=C(O)C(F)(F)F`, for which the “Percent Effect” value is recorded as -52.68%.

For `Cc1cc2n(n1)CC(CNC1CCN(C3CC3)CC1)CN2` (stereo not given), the “Percent Effect” value is recorded as -73.71%.

Turning to `Cn1cccc1C(=O)N1C[C@H]2CC[C@@H]1CN(Cc1cscn1)C2`, the “Percent Effect” value is given as -15.16%.

Regarding `CN1CCN(CCNC(=O)C(OC2CCCC2)c2ccccc2)CC1` (stereo not given), the “Percent Effect” value is listed as 38.55%.

Turning to `Cc1cnc(N2CCC3(CCN(CC4CC4)C3=O)CC2)nc1`, the “Percent Effect” value is -170.6%.

For the molecule `Cc1cc2n(n1)CC(CNC1CCN(CCc3ccccc3)CC1)CN2` (stereo not given), the “Percent Effect” value is 67.68%.

In the case of `CCC1CN(CC(=O)NCCN2CCCCC2)c2ccccc2S1` (stereo not given), the “Percent Effect” value was 71.16%.

Turning to `COc1ccc(-c2cn3c(n2)CO[C@@H](CNCc2nccn2C)C3)cc1`, the “Percent Effect” value is 20.49%.

Consider `CNS(=O)(=O)CC(=O)NC(C)Cc1ccccc1Br` (stereo not given), for which the “Percent Effect” value came out at -190.6%.

For the molecule `CCc1ncc2c(n1)CN(CC(=O)Nc1ccncc1)CC2`, the “Percent Effect” value was -164.3%.

In the case of `C[C@]1(O)CCN(Cc2cccnc2)C[C@@H]1Oc1cccc(F)c1`, the “Percent Effect” value was 9.643%.

Turning to `CCC1CN(CC(=O)NCCN(CC)CC)c2ccccc2S1` (stereo not given), the “Percent Effect” value is 75.77%.

On to `Cc1ccc(C(C(=O)NCCN2CCC(CO)CC2)N(C)C)cc1` (stereo not given), for which the “Percent Effect” value is on record as -10.34%.

On to `COc1ccc(-c2ccccc2CN)c(OC)c1`, for which the “Percent Effect” value was found to be 59.74%.

Turning to `Cc1ccccc1C(C(=O)NCCN1CCC(CO)CC1)N(C)C` (stereo not given), the “Percent Effect” value was -106.7%.

On to `CC1(C(=O)NCCN2CCCCC2)CCCN1C(=O)c1ccccc1` (stereo not given), for which the “Percent Effect” value is listed as -16.7%.

With `COc1ccnc(N2CCC(OCCN3CCCCC3)C2)n1` (stereo not given), the “Percent Effect” value is 51.05%.

Consider `COCC(O)CN1CCC(=O)N(Cc2ccccc2)Cc2ccccc21` (stereo not given), for which the “Percent Effect” value was -18.3%.

Take `C[C@@H]1CN(Cc2c[nH]c(CC3CCCC3)n2)CC[C@]1(C)O`: the “Percent Effect” value is -135.8%.

Consider `Cc1cc2n(n1)CC(CNC1CCN(c3ccccn3)CC1)CN2` (stereo not given), for which the “Percent Effect” value is on record as -51.76%.

In the case of `COc1ccc(CN2CC[C@@H](O)[C@@H]2Cc2cnn(C)c2)cc1.O=C(O)C(F)(F)F`, the “Percent Effect” value is on record as -130.2%.

In the case of `N#Cc1cnc(NCCCN2C(=O)COc3ccccc32)c(Cl)c1`, the “Percent Effect” value was -83.56%.

Turning to `NC(=O)C1CCN(C(=O)c2ccc(Sc3ccccn3)cc2)CC1`, the “Percent Effect” value is -20.82%.

As to `CC(N)Cc1ccccc1Sc1ccccc1.O=C(O)/C=C\C(=O)O` (stereo not given), the “Percent Effect” value was determined as 77.8%.

For `CCCNc1ncc(-c2cc(C3CC3)nc(N)c2C#N)cn1`, the “Percent Effect” value was found to be 54.19%.

As to `CCOCCCn1c(NC(=O)c2cc(C)no2)nc2ccccc21`, the “Percent Effect” value was -48.09%.

As to `Cc1c(C(=O)N(C)C)cccc1N(C)S(C)(=O)=O`, the “Percent Effect” value was -103.2%.

On to `CN(C)CCN1CCO[C@@H]2CCN(C(=O)c3cccn3C)CC[C@H]21`, for which the “Percent Effect” value is -62.97%.

Turning to `Cc1cc(CNC(=O)N2CCN(c3ccc(Cl)cn3)CC2)c(C)o1`, the “Percent Effect” value is -63.56%.

In the case of `COc1cc(N2C[C@@H]3COC[C@]3(COCc3ccccn3)C2)ncn1.O=C(O)C(F)(F)F.O=C(O)C(F)(F)F`, the “Percent Effect” value was -135.9%.

For the molecule `Cc1ccc(CN(C)CC2(O)CCCN(C)C2)o1` (stereo not given), the “Percent Effect” value is recorded as 53.08%.

`COc1ccc(-c2ccnc(N)c2)c(OC)c1`: the “Percent Effect” value was -94.95%.

For the molecule `O=C(O)C(F)(F)F.c1ccc2c(c1)N(CC1CCOC1)CC21CCN(c2cnccn2)CC1` (stereo not given), the “Percent Effect” value is listed as 68.42%.

`Cn1ccnc1CN1CCCN(C(=O)c2ccc3c(c2)OCO3)CC1`: the “Percent Effect” value is recorded as -109.5%.

For `Cc1ccc(S(=O)(=O)N2CCN(C)C3(CCC(=O)N(C)CC3)C2)s1` (stereo not given), the “Percent Effect” value was -170.6%.

Turning to `O=C(O)C(F)(F)F.O=C(O)C(F)(F)F.O[C@@H]1CCN(CC2CCOC2)[C@H]1Cc1cccnc1` (stereo not given in full), the “Percent Effect” value is listed as -68.9%.

On to `COc1ccccc1CC(C)CC(=O)O` (stereo not given), for which the “Percent Effect” value is listed as -155.2%.

Turning to `Cc1ccc(C(C(=O)N2CCC(Cc3noc(C)n3)CC2)N(C)C)cc1` (stereo not given), the “Percent Effect” value was 25.87%.

For `CCc1ncc2c(n1)CN(CC(=O)Nc1ccc(Cl)cn1)CC2`, the “Percent Effect” value is reported as 58.18%.

As to `CC(C)Oc1ncccc1CNC(=O)c1ccc(=O)[nH]n1`, the “Percent Effect” value is -94.73%.

On to `CC(C)(C)c1nccc(N2CCN(C3CCS(=O)(=O)C3)CC2)n1` (stereo not given), for which the “Percent Effect” value is given as -36.45%.

As for `COc1c(CNCc2ccccc2Cn2cncn2)c(C)nn1C`, the “Percent Effect” value is recorded as -2.524%.

Turning to `CN(CCO)c1nc(-c2ccccn2)nc2c1CCNC2`, the “Percent Effect” value was -87.29%.

As to `Cc1cc(NC(=O)Cn2ccc(-c3ccc4c(c3)OCO4)n2)n(C)n1`, the “Percent Effect” value was -110.5%.

Turning to `CN(CCCOc1ccccc1)C(=O)c1csc(-c2nnc[nH]2)n1`, the “Percent Effect” value is 76.91%.

For `O=C(NCCN1CCCCC1)c1cccc(Cl)c1Cl`, the “Percent Effect” value is 47.98%.

With `CN(Cc1cc2n(n1)CCNC2)Cc1n[nH]c2c1CCC2`, the “Percent Effect” value is -20.1%.

Consider `CN1CCCC2(CCN(C(=O)c3ccncc3)C2)C1` (stereo not given), for which the “Percent Effect” value is recorded as -70.03%.

Take `Cc1cc(CNCC2(O)CCOCC2)ccc1F`: the “Percent Effect” value is reported as 16.95%.

Consider `CCC1CN(CC(=O)NCCN2CCCCCC2)c2ccccc2S1` (stereo not given), for which the “Percent Effect” value is reported as 72.72%.

Turning to `COc1ncccc1CNCc1c(C(C)C)nn(C)c1OC`, the “Percent Effect” value was -36.33%.

In the case of `CC(C)c1nc(C2CCCN2C(=O)CCn2cncn2)no1` (stereo not given), the “Percent Effect” value is -126.6%.

As for `COc1ccc(OCCN(C)C(=O)c2ccc(OC)cc2O)cc1`, the “Percent Effect” value is -28.6%.

On to `Cc1cnc(CN(C)Cc2cc3c(cc2OC(F)F)OCO3)o1`, for which the “Percent Effect” value is -25.68%.

For the origin of these results see ChEMBL document CHEMBL3988442, “University of Dundee, Small-Polar-MMV Screening Library” (2021).
